Measured values: PubChem BioAssay (NCI)
The panel holds about 83,000 compounds, 20% with a hit somewhere; the sample as a whole holds those more often.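 Each cell line was grown in a 96-well plate and treated with one concentration of compound for 48 hours. Values below 10 were considered active.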 Values without a mark were called inactive. Active and inactive are the calls of the source.

Tests used:
Assay in all cases: NCI-60 one-dose screen, 48 h (100 = growth as untreated, 0 = no growth, -100 = all killed)
Conditions in all cases: 10 µM unless noted
RPMI-8226 leukemia = system: RPMI-8226 leukemia
OVCAR-8 ovarian = system: OVCAR-8 ovarian
OVCAR-5 ovarian = system: OVCAR-5 ovarian
OVCAR-4 ovarian = system: OVCAR-4 ovarian
SK-OV-3 ovarian = system: SK-OV-3 ovarian
IGROV1 ovarian = system: IGROV1 ovarian
OVCAR-3 ovarian = system: OVCAR-3 ovarian
HS 578T breast = system: HS 578T breast
NCI/ADR-RES ovarian = system: NCI/ADR-RES ovarian
SR leukemia = system: SR leukemia

| Structure (SMILES) | growth (RPMI-8226 leukemia) | growth (OVCAR-8 ovarian) | growth (OVCAR-5 ovarian) | growth (OVCAR-4 ovarian) | growth (SK-OV-3 ovarian) | growth (IGROV1 ovarian) | growth (OVCAR-3 ovarian) | growth (HS 578T breast) | growth (NCI/ADR-RES ovarian) | growth (SR leukemia) |
| --- | --- | --- | --- | --- | --- | --- | --- | --- | --- | --- |
| C=CCn1c(SCC(=O)Nc2ccc(C(=O)/C=C/c3cc(OC)c(OC)c(OC)c3)cc2)nnc1-c1ccc(OC)cc1 | -33.1% (active) | 7.47% (active) | 9.19% (active) | 19.3% | 16.6% | -3.21% (active) | -45.9% (active) | 32.5% | 20.1% | – |
| O=c1[nH]ccc2nc(N3CCC(O)CC3)nc(Nc3cccc(C(F)(F)F)c3)c12 | 62.6% | 45.3% | 137% | 91.4% | 32.3% | 71.2% | 68.5% | 80.2% | 32.9% | – |
| CN(C)CC/C=C1\c2ccccc2Sc2ccc(Cl)cc21 | 72% | 69.2% | – | 69.9% | 74.1% | 53.8% | 74.4% | 65.6% | 63.2% | 62% |
| COC(=O)c1ccc(NC(N)=NCC(C)(C)COc2ccc(C(F)(F)F)cc2)nc1 | 10.9% | 52.2% | 72% | 40.6% | 106% | 21.3% | 50% | 86.3% | 44.6% | – |
| COc1ccc(C[C@H](N)C(=O)N[C@@H]2[C@@H](CO)OC(n3cnc4c(N(C)C)ncnc43)[C@@H]2O)cc1 (stereo partly drawn) | 12.5% | -52.3% (active) | – | -32.9% (active) | -25.3% (active) | -42.3% (active) | -94.7% (active) | 11.8% | 93.4% | -37.7% (active) |
| CN(C)c1ccc(/C=N/N=C(N)N)cc1 | – | 91.1% | 116% | 81.9% | 82.5% | 69.8% | 66.3% | 78.2% | 50.5% | 54.8% |
| Nc1nc(=S)ss1 | – | 104% | 114% | 106% | 101% | 133% | 116% | 98.2% | 104% | 80.6% |
| COc1ccc(-c2[nH]c3ccccc3c2/C=C(\C#N)S(=O)(=O)c2ccccc2)cc1 | – | 44.4% | 32.2% | -14.3% (active) | 29.2% | 32.7% | -35.7% (active) | 23.8% | – | 1.93% (active) |
| Oc1ccccc1/C=N/c1ccccn1 | 78% | 95% | – | 106% | 99.6% | – | 111% | 143% | -97.1% (active) | 104% |
| O=S(=O)(CCN1CCOCC1)Nc1cncc(-c2ccc3ncnc(Nc4ccc(F)c(Cl)c4)c3c2)c1 | 82.4% | 72.8% | 69.3% | 82.2% | 33.5% | 10.8% | 50.6% | 37% | 87.3% | – |
| CCOC(=O)NNc1nncc2ccccc12 | 105% | 98.2% | – | 116% | 101% | 106% | 121% | 98.9% | 103% | 93.3% |
| COc1ccc(OCC(O)CN2CCN(c3ccc(Cl)cc3)CC2)cc1 (stereo not drawn) | 98.9% | 61.6% | – | 79.8% | 90.7% | – | 105% | 123% | 185% | 112% |
| CCn1c(SC)nnc1-c1cc2c([nH]c3ccccc32)c(-c2cccc(O)c2)n1 | 30.1% | 25.4% | 48.8% | 12.5% | 27.5% | 35% | -7.34% (active) | 12.3% | 8.9% (active) | – |
| CC(=O)c1cc2c(c(O)c1C)C(=O)C(=O)c1c(O)cccc1-2 | -32.4% (active) | -60.6% (active) | -80.6% (active) | -97.6% (active) | -94.3% (active) | -37.3% (active) | -45.6% (active) | -12.3% (active) | -8.15% (active) | – |
